Assay results published in PubChem BioAssay.
Activity calls are given as the source filed them. Unless noted, no rule for the calls is given here.

Legend:
[1] = system: Wnt5a (protein binding on small-molecule microarray); experiment: Wnt5a binders on small-molecule microarray, primary screen, biophysical, 635/667 nm fluorescence (AID 1142); conditions: 635 nm fluorescence, higher = more signal;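 also: fluorescence read at 667 nm with signal to noise per printed feature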
[2] = cell viability in Huh7 cells, primary screen, cytotoxicity control for HCV replication inhibitor project, CellTiter-Glo luminescence, basal, 48 h (AID 1143); conditions: Huh7 HCV replicon, higher = more signal, called active from +8 up or from −8 down;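 also: Huh7 hepatoma cells carrying a hepatitis C replication reporter with no stimulus; test concentration not given here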
[3] = P. aeruginosa biofilm formation inhibitors, primary screen, PAO1 strain, BacTiter-Glo luminescence, LB-PBS (AID 1144); conditions: 12 h, higher = more signal
[4] = CREB reporter modulators without forskolin, primary screen, cell-based, PC12, CRE-LacZ reporter, unstimulated (AID 1145); conditions: no forskolin, luminescence, 4.5 h, higher = more signal, called active from +8 up or from −8 down
[5] = CREB reporter modulators under forskolin, primary screen, cell-based, PC12, CRE-LacZ reporter, forskolin-stimulated (AID 1146); conditions: luminescence, 4.5 h, higher = more signal, called active from +8 up or from −8 down;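 also: PC12 cells with 6xCRE LacZ reporter stimulated by forskolin 10 µM; beta-galactosidase reporter signal reflecting CREB driven transcription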
[6] = molecular target: Streptavidin (Streptomyces avidinii) (UniProt P22629); experiment: streptavidin binders on small-molecule microarray, primary screen, artefact control for SMM compound annotation, biophysical, 635/667 nm fluorescence (AID 1147); conditions: streptavidin binding, higher = more signal;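 also: signal reflects streptavidin binding to arrayed compounds as a control protein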
[7] = small-molecule binders of probe aInhba, primary screen, biochemical, small-molecule microarray, 635/667 nm fluorescence (AID 1148); conditions: higher = more signal;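 also: score merges 667nm spot fluorescence with signal-to-noise for antibody binding to printed compounds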
Torsin-1A (Homo sapiens) [8] = molecular target: Torsin-1A (Homo sapiens) (UniProt O14656); experiment: torsin A binders from cell lysate, primary screen, small-molecule microarray, wild-type, 635/667 nm (AID 1149); conditions: COS7 hTOR1A-WT lysate, 635 nm fluorescence, higher = more signal
Torsin-1A (Homo sapiens) [9] = molecular target: Torsin-1A (Homo sapiens) (UniProt O14656); experiment: small-molecule binders of mutant TOR1A in lysate, primary screen, cell lysate, small-molecule microarray, COS7 lysate, 635/667 nm fluorescence (AID 1150); conditions: COS7 hTOR1A mutant lysate, 635 nm fluorescence, higher = more signal;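 also: score pools 667 nm emission and signal to noise measuring lysate protein binding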
[10] = system: Sonic hedgehog protein (Shh); experiment: small-molecule binders of Shh protein, primary screen, biochemical, small-molecule microarray, 635/667 nm fluorescence (AID 1151); conditions: small-molecule microarray binding, 635 nm fluorescence; higher = more signal;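 also: Shh protein binding to compounds spotted on small-molecule microarray slides; score combines spot fluorescence intensity with signal-to-noise across triplicate slides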
[11] = E. coli DRC41 culture turbidity changes, primary screen, E. coli filamentation inducer project, strain DRC41, OD650, 48 h (AID 1152);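 also: E. coli MC1000 strain DRC41 lacking acrAB efflux pump and sulA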; conditions: E. coli DRC41 (acrAB sulA), higher = more signal, called active from +8 up or from −8 down
[12] = small-molecule binders of probe aLefty1, primary screen, biochemical, small-molecule microarray, 635/667 nm fluorescence (AID 1153); conditions: higher = more signal;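 also: score merges spot fluorescence with signal-to-noise ratio from the scanned slide images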
[13] = PSAC antagonists in infected red cells, primary screen, cell-based, P. falciparum Indochina, OD700, 1 h (AID 1154); conditions: P. falciparum Indochina infected RBC osmotic lysis, higher = more signal, called active from +8 up or from −8 down
[14] = PSAC antagonists in infected red cells, primary screen, cell-based, P. falciparum Indochina, OD700, 2 h (AID 1155);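 also: lysis reports solute entry through the parasite surface anion channel PSAC; channel blockers reduce lysis of infected cells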; conditions: P. falciparum Indochina infected erythrocytes, osmotic lysis OD700; higher = more signal, called active from +8 up or from −8 down
[15] = osmotic lysis modulators in infected erythrocytes, primary screen, PSAC antagonist project, cell-based, P. falciparum Indochina, OD700, 3 h (AID 1156); conditions: higher = more signal, called active from +8 up or from −8 down
[16] = PSAC antagonists in infected red cells, primary screen, cell-based, P. falciparum Indochina, OD700, 18 h (AID 1157); conditions: P. falciparum Indochina infected erythrocytes, osmotic lysis OD700, 18 h; higher = more signal, called active from +8 up or from −8 down
[17] = modulators of S6 phosphorylation in cells, primary screen, cell-based, A549, cytoblot, luminescence, serum-stimulated (AID 1158); conditions: A549 phospho-S6 cytoblot, 5 h, higher = more signal;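 also: serum-stimulated A549 lung adenocarcinoma cells; signal is phosphorylated S6 detected by cytoblot immunostaining with HRP secondary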
[18] = molecular target: NADPH oxidase 2 (Homo sapiens) (UniProt P04839); experiment: NOX2-dependent H2O2 signal modulators, primary screen, NOX inhibitor project, cell-based, HEK293-NOX2, PMA-stimulated, Amplex Red fluorescence (AID 1159); conditions: 45 min, higher = more signal, called active from +8 up or from −8 down; also: test concentration not given here
[19] = molecular target: NADPH oxidase 4 (Homo sapiens) (UniProt Q9NPH5); experiment: NOX4-dependent H2O2 signal modulators, primary screen, NOX inhibitor project, cell-based, HEK293-NOX4, tetracycline-induced, Amplex Red fluorescence (AID 1160); conditions: 45 min, higher = more signal, called active from +8 up or from −8 down
[20] = molecular target: NADPH oxidase 5 (Homo sapiens) (UniProt Q96PH1); experiment: NOX5-dependent H2O2 signal modulators, primary screen, NOX inhibitor project, cell-based, HEK293-NOX5, Amplex Red fluorescence (AID 1161); conditions: HEK293-NOX5, ionomycin, 45 min, higher = more signal
Sequence of NADPH oxidase 5 (Homo sapiens) (Q96PH1 whole entry, looked up): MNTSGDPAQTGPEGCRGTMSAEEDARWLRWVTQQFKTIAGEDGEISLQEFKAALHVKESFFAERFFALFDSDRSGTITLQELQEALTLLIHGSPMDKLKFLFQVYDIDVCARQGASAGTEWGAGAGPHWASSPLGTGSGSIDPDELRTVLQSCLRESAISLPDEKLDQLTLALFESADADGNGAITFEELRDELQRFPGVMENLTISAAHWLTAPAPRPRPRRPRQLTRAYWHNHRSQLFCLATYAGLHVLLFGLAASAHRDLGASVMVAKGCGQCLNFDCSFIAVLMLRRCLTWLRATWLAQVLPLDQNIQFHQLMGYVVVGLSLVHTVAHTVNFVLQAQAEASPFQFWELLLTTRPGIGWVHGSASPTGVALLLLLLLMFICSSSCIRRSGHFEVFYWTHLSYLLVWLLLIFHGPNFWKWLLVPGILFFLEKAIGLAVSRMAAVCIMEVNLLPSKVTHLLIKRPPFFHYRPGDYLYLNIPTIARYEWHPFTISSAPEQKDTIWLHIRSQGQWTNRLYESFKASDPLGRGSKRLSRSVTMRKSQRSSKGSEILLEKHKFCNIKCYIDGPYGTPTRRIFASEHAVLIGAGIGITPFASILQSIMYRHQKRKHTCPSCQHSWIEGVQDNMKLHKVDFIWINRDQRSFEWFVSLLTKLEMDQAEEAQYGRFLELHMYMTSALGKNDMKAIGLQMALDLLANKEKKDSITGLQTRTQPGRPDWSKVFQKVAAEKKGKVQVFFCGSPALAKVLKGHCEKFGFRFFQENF

Sequence of Torsin-1A (Homo sapiens) (O14656 whole entry, looked up): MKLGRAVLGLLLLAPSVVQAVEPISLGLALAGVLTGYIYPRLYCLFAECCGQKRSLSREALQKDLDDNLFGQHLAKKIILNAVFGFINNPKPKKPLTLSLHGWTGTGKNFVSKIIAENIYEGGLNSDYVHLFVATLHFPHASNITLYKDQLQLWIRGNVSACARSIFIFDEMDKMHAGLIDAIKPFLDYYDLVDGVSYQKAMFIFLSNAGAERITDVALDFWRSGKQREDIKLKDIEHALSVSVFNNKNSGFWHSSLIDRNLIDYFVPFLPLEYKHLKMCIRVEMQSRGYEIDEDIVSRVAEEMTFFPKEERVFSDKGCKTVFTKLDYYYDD
Sequence of NADPH oxidase 4 (Homo sapiens) (Q9NPH5 whole entry, looked up): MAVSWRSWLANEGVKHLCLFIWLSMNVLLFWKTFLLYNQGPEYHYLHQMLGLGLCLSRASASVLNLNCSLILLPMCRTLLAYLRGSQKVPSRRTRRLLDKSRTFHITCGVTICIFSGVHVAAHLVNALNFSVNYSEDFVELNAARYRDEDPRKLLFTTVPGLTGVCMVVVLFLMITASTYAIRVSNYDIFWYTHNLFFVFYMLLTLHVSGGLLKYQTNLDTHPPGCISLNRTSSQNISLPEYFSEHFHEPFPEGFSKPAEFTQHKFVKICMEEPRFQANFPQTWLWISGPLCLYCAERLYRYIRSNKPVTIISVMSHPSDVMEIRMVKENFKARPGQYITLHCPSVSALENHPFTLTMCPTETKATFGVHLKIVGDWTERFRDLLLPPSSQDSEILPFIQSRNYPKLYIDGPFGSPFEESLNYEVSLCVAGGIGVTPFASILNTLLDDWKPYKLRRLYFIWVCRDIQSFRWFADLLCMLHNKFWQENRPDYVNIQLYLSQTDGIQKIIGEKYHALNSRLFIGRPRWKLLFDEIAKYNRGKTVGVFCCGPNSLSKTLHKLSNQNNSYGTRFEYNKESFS
Sequence of Streptavidin (Streptomyces avidinii) (P22629 whole entry, looked up): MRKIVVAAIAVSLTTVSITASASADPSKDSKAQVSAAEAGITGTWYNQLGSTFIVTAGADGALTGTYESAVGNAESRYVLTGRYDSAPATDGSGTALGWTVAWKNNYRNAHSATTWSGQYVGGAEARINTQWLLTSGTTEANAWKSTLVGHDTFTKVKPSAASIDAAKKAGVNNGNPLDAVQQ
Sequence of NADPH oxidase 2 (Homo sapiens) (P04839 whole entry, looked up): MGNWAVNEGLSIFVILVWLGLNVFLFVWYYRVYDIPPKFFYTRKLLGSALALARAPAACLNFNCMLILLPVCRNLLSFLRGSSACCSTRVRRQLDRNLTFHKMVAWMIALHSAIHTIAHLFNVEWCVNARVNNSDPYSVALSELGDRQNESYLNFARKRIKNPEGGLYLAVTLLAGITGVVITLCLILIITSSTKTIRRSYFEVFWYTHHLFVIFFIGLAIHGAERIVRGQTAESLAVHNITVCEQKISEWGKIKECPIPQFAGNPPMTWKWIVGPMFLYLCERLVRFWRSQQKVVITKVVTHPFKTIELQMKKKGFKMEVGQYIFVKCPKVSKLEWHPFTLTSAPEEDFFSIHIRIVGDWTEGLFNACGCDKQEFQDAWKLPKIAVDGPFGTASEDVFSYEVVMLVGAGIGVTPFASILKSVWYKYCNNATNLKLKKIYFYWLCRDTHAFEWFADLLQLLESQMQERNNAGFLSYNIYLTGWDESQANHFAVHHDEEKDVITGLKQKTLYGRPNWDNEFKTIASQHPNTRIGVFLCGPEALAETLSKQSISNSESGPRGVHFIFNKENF

Row | SMILES | composite z-score [1] | z-score [2] | z-score [3] | z-score [4] | z-score [5] | composite z-score [6] | composite z-score [7] | composite z-score (Torsin-1A (Homo sapiens) [8]) | composite z-score (Torsin-1A (Homo sapiens) [9]) | composite z-score [10] | z-score [11] | composite z-score [12] | z-score [13] | z-score [14] | z-score [15] | z-score [16] | z-score [17] | z-score [18] | z-score [19] | z-score [20]
1 | N#Cc1ccc(C(O)C2C=CC3C(=O)NC(=O)C3N2Nc2ccc(Cl)cc2Cl)cc1 (stereo not given) | -0.0844 | 0.199 (inactive) | -0.376 (inactive) | 0.629 (inactive) | -0.728 (inactive) | 0.865 | 0.104 | -0.404 | 0.0924 | -0.855 | -1.18 (inactive) | 0.243 | 13.7 (active) | 2.42 (inactive) | 2.15 (inactive) | 1.39 (inactive) | -1.29 | -1.23 (inactive) | -5.23 (inactive) | -2.75
2 | COc1ccc(C(=O)Nc2ccc(CN3C(=O)[C@@]4(O[C@@H](CCn5cc(CCO)nn5)[C@H]([Si](C)(C)c5ccc(OC)cc5)[C@H]4C)c4ccccc43)cc2)cc1 | 0.236 | -7.97 (inactive) | 0.173 (inactive) | 6.94 (inactive) | -0.632 (inactive) | 0.421 | -0.0791 | 0.671 | 0.411 | 1.4 | -2.53 (inactive) | 0.232 | 27.6 (active) | 16.4 (active) | 2.35 (inactive) | 1.43 (inactive) | -0.368 | -1.81 (inactive) | 0.515 (inactive) | 3.12
3 | CC(C)(C)OC(=O)CC[C@@]1(C(=O)NCCN2CCOCC2)N=C(c2ccc(OCCCO)cc2)O[C@@H]1c1ccccc1CN=[N+]=[N-] | -0.119 | 0.0704 (inactive) | -0.495 (inactive) | -0.277 (inactive) | 0.54 (inactive) | 1.01 | -0.0494 | -0.428 | 0.467 | -0.919 | -0.936 (inactive) | -0.0255 | 24.4 (active) | 11.3 (active) | 0.0031 (inactive) | 1.21 (inactive) | -0.464 | 0.73 (inactive) | 1.46 (inactive) | 1.54
4 | COc1ccc(NN2C(C(O)c3ccc(I)cc3)C=CC3C(=O)N(C4CCCCC4)C(=O)C32)cc1 (stereo not given) | 0.404 | -1.7 (inactive) | -2.03 (inactive) | 0.435 (inactive) | -0.469 (inactive) | 1.34 | 0.253 | 0.237 | 0.51 | 1.3 | -0.111 (inactive) | 0.425 | 3.84 (inactive) | 1.16 (inactive) | -0.0985 (inactive) | 0.706 (inactive) | -0.569 | 0.0194 (inactive) | -0.672 (inactive) | -1.16
5 | CCCCCCc1nc(-c2ccc(-c3ccc(Cl)c(Cl)c3)o2)cc2c1[Si](C(C)C)(C(C)C)OC2 | -0.905 | -5.45 (inactive) | -1.51 (inactive) | -0.621 (inactive) | 1.29 (inactive) | -1.24 | -0.261 | -1.83 | -0.526 | -0.583 | 0.615 (inactive) | -0.193 | 3.45 (inactive) | 0.259 (inactive) | 0.78 (inactive) | -0.84 (inactive) | 1.6 | -5.23 (inactive) | -4.25 (inactive) | -7.11
6 | COCCOC(=O)N1C(=O)[C@@]2(c3cc(C#CCC(C(=O)OC)C(=O)OC)ccc31)[C@H](C(N)=O)[C@H]1C(=O)O[C@H](c3ccccc3)[C@H](c3ccccc3)N1[C@@H]2c1ccc(O)cc1 | 0.449 | -5.41 (inactive) | -1.01 (inactive) | -0.168 (inactive) | -0.339 (inactive) | -0.0413 | -0.0405 | 0.551 | 0.919 | 1.75 | -0.247 (inactive) | 0.0406 | 26.5 (active) | 12.4 (active) | 3.28 (inactive) | 2.53 (inactive) | -0.255 | 1.29 (inactive) | 0.385 (inactive) | 0.73
7 | N#Cc1ccc(-c2cccc(=O)o2)cc1 | 0.0017 | 0.454 (inactive) | -0.131 (inactive) | -0.163 (inactive) | 0.648 (inactive) | 0.427 | 0.085 | 0.435 | 0.0587 | 0.458 | -0.729 (inactive) | -0.0954 | 3.14 (inactive) | 1.15 (inactive) | -0.598 (inactive) | 0.979 (inactive) | -0.0905 | 0.191 (inactive) | -1.72 (inactive) | 0.172
8 | CCCCCC1=C2CNC(Cc3ccccc3)(C(=O)OC)C=C2C(C)C1=O (stereo not given) | -0.176 | -1.49 (inactive) | 0.949 (inactive) | 0.4 (inactive) | 2.19 (inactive) | 0.0482 | 0.222 | -0.88 | 0.154 | -0.695 | -1.76 (inactive) | 0.568 | 2.16 (inactive) | -0.21 (inactive) | 1.04 (inactive) | 0.422 (inactive) | -0.275 | -0.733 (inactive) | -3.5 (inactive) | -3
9 | COCCCNC(=O)[C@@]1(Sc2ccc(C)cc2)CC(=O)N(Cc2ccccc2C(F)(F)F)[C@@H]1c1ccc(CO)cc1I | -0.249 | -0.818 (inactive) | 0.86 (inactive) | -0.0888 (inactive) | 0.421 (inactive) | -0.503 | -0.111 | -1.5 | -0.642 | -1.02 | 0.0516 (inactive) | 0.112 | 2.06 (inactive) | 0.786 (inactive) | 0.385 (inactive) | 0.377 (inactive) | -0.248 | 0.843 (inactive) | -1.01 (inactive) | 2.49
